Read-out in assay [1]: Interleukin 2 (IL2), IL2 (gene 3558)
As to the kind of experiment: BSK_BT_xIL2: BioMAP Diversity Plus: BT Assay for Interleukin 2 (IL2) Biomarker Activity (AID 2284245). The following applies: primary human B cells with PBMC. In outline: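 Secreted IL-2 was read by Luminex xMAP from B cells co-cultured with PBMC (human primary) 24 h post-dosing; activity was analysed as gain of signal relative to DMSO vehicle.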

Read-out in assay [2]: Basic fibroblast growth factor (bFGF), FGF2 (gene 2247)
The assay is described as follows: BSK_MyoF_bFGF: BioMAP Diversity Plus: MyoF Assay for Basic fibroblast growth factor (bFGF) Biomarker Activity (AID 2284246). The following applies: primary human lung fibroblasts. The essentials: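 bFGF was measured by ELISA in primary human lung fibroblasts 24 h after chemical addition. Signal was analysed as positive-direction change relative to DMSO baseline.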

Read-out in assay [3]: Monokine induced gamma interferon (MIG), CXCL9 (gene 4283)
The assay is described as follows: BSK_KF3CT_MIG: BioMAP Diversity Plus: KF3CT Assay for Monokine induced gamma interferon (MIG) Biomarker Activity (AID 2284248). The following applies: primary human keratinocytes with fibroblasts. The essentials:
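Human keratinocyte plus foreskin fibroblast primary co-culture dosed with test chemical for 24 h; MIG level measured by ELISA and fitted in the positive direction against DMSO as baseline.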

Read-out in assay [4]: Vascular cell adhesion molecule 1 (VCAM1), VCAM1 (gene 7412)
The assay is described as follows: BSK_BF4T_VCAM1: BioMAP Diversity Plus: BF4T Assay for Vascular cell adhesion molecule 1 (VCAM1) Biomarker Activity (AID 2284249). Particulars: primary human bronchial epithelial cells with fibroblasts. The essentials:
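Cell-surface VCAM-1 quantified by ELISA after 24 h chemical exposure of human bronchial epithelial/dermal fibroblast co-cultures, with SRB staining in parallel wells for cytotoxicity; DMSO baseline, positive-direction fitting.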

Read-out in assay [5]: Collagen I, COL1A1 (gene 1277)
As to the kind of experiment: BSK_hDFCGF_CollagenI: BioMAP Diversity Plus: hDFCGF Assay for Collagen I Biomarker Activity (AID 2284250). Particulars: primary human foreskin fibroblasts. The essentials:
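Collagen I quantified by ELISA 24 h after chemical dosing of human dermal fibroblast primary cells, with parallel SRB staining (0.1%, TCA-fixed, 560 nm) for overt cytotoxicity.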

Read-out in assay [6]: Interferon-inducible T-cell alpha chemoattractant (ITAC), CXCL11 (gene 6373)
The assay is described as follows: BSK_hDFCGF_ITAC: BioMAP Diversity Plus: hDFCGF Assay for Interferon-inducible T-cell alpha chemoattractant (ITAC) Biomarker Activity (AID 2284251). Particulars: primary human foreskin fibroblasts. In outline: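 I-TAC levels were read by ELISA on human dermal foreskin fibroblast primary cultures 24 h after dosing, analysed against DMSO in the positive direction. Cytotoxicity was assessed alongside by sulforhodamine B total-protein staining.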

Read-out in assay [7]: Plasminogen activator inhibitor-1 (PAI1), SERPINE1 (gene 5054)
The assay is described as follows: BSK_KF3CT_PAI1: BioMAP Diversity Plus: KF3CT Assay for Plasminogen activator inhibitor-1 (PAI1) Biomarker Activity (AID 2284252). Particulars: primary human keratinocytes with fibroblasts. In outline:
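PAI-1 levels quantified by ELISA after 24 h compound exposure of primary human skin keratinocytes co-cultured with fibroblasts. Activity is the gain relative to DMSO; cytotoxicity tracked in parallel cultures via SRB staining.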

Read-out in assay [8]: Monocyte Chemoattractant Protein-1 (MCP1), CCL2 (gene 6347)
As to the kind of experiment: BSK_IMphg_MCP1: BioMAP Diversity Plus: IMphg Assay for Monocyte Chemoattractant Protein-1 (MCP1) Biomarker Activity (AID 2284253). The following applies: primary human endothelial cells with macrophages. In outline:
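ELISA readout of MCP-1 at 24 hours in IMphg co-cultures of venular endothelial cells and macrophages, normalised to DMSO; parallel cultures stained with sulforhodamine B for overt cytotoxicity.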

Read-out in assay [9]: Interleukin-8 (IL8), CXCL8 (gene 3576)
As to the kind of experiment: BSK_KF3CT_IL8: BioMAP Diversity Plus: KF3CT Assay for Interleukin-8 (IL8) Biomarker Activity (AID 2284254). Particulars: primary human keratinocytes with fibroblasts. The essentials:
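Human primary keratinocyte plus foreskin fibroblast co-culture dosed with test chemicals; IL-8 measured by ELISA 24 h after dosing. Activity fitted in the positive direction relative to DMSO negative control.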

Read-out in assay [10]: Eotaxin 3, CCL26 (gene 10344)
The assay is described as follows: BSK_BF4T_Eotaxin3: BioMAP Diversity Plus: BF4T Assay for Eotaxin 3 Biomarker Activity (AID 2284258). Particulars: primary human bronchial epithelial cells with fibroblasts. In outline:
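ELISA measurement of Eotaxin-3 after 24 h chemical exposure in a bronchial epithelial/dermal fibroblast co-culture, with DMSO as baseline. Parallel SRB staining (0.1% SRB after 10% TCA fixation, 560 nm) flagged overt cytotoxicity.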

This passage reports outcome and AC50 results from PubChem BioAssay (EPA / NIEHS).

Where “and” joins values, the source holds several entries; their conditions need not be identical. Equal entries are not always repeated. Some structures have more than one record in an assay (separate samples or runs), and their calls can disagree. Calls of active or inactive are those of the source. Rule for the calls: active = hit-call score of the fitted dose curve at least 0.9, where 1 is the maximum; inactive = score below 0.9.

Regarding `O=C(O)CCC(F)(F)C(F)(F)C(F)(F)C(F)(F)C(F)(F)F`, the outcome in [1], in [2], in [3], in assay [4], in assay [5] and in assay [6] was inactive. Moreover, the result in assay [7], in assay [8], in assay [9] and in assay [10] was inactive. For the same molecule, in assay [6], the AC50 (as a rule, the concentration giving half of the maximal activity seen) was 2.04 µM (active).

As to `OCC(F)(F)C(F)(F)C(F)(F)C(F)(F)C(F)(F)C(F)(F)C(F)(F)C(F)(F)C(F)(F)C(F)(F)C(F)(F)F`, the result in assay [1], in [2], in [3], in assay [4], in assay [6] and in [7] was inactive. The result in [8], in assay [9] and in assay [10] was inactive. The AC50 in [5] was 42.7 nM (active) and 48.2 nM (active).

`CCCCCCCCCCCC`: the AC50 in assay [3] was 20.2 µM (active) and 20.6 µM (active); in assay [5], 9.41 µM (active) and 9.63 µM (active); in [6], 8.55 µM (active) and 5.79 µM (active); in assay [7], 10.4 µM (active) and 10.5 µM (active); in assay [9], 20 µM (active) and 27.3 µM (active).

As for `CCOC(=O)CN[C@@H](C(=O)N1CC[C@H]1C(=O)NCc1ccc(/C(N)=N/O)cc1)C1CCCCC1`, the result in assay [1] and in assay [2] was inactive.

Take `O=S(=O)(O)C(F)(F)C(F)(F)C(F)(F)C(F)(F)C(F)(F)C(F)(F)C(F)(F)C(F)(F)C(F)(F)C(F)(F)F`: the result in [1], in assay [2], in assay [3], in assay [4], in assay [5] and in [6] was inactive. Also, the outcome in assay [7], in [8] and in [9] was inactive. The AC50 in [6] was 8.02 µM (active); in assay [10], 5.78 µM (active) and 2.59 µM (active).

As for `O=C(CC(=O)C(F)(F)C(F)(F)C(F)(F)F)c1cccs1`, the AC50 is 55.6 µM (active) and 46.2 µM (active) in [1]; 20.6 µM (active) and 19.3 µM (active) in [4]; 8.04 µM (active) in assay [5]; 7.8 µM (active) in [6]; 18.7 µM (active) in assay [7]; 27.7 µM (active) and 25.5 µM (active) in assay [8]. Besides, the AC50 in assay [10] was 12.8 µM (active) and 13 µM (active). Moreover, the outcome in [2], in [3], in assay [5], in assay [6], in assay [7] and in [9] was inactive.

Take `O=C(O)CCC(F)(F)C(F)(F)C(F)(F)C(F)(F)C(F)(F)C(F)(F)F`: the outcome in assay [1], in assay [2], in [3], in [4], in [5] and in [6] was inactive. Besides, the outcome in assay [7], in assay [8], in assay [9] and in assay [10] was inactive. Also, the AC50 in assay [10] is 2.88 µM (active).

Regarding `O=P(O)(O)CCC(F)(F)C(F)(F)C(F)(F)C(F)(F)C(F)(F)C(F)(F)F`, the result in [1], in assay [2], in [3], in assay [4], in [5] and in assay [6] was inactive. Besides, the result in assay [7], in assay [8], in assay [9] and in [10] was inactive.

For the molecule `O=C(NCc1ncc(C(F)(F)F)cc1Cl)c1c(Cl)cccc1Cl`, in [1], the AC50 was 32.1 µM (active). Moreover, the outcome in assay [2] was inactive.

As to `Oc1ccc(Cc2ccccc2O)cc1`, the outcome in assay [3], in [5], in assay [6], in assay [7] and in [9] was inactive.

With `Oc1cc2ccccc2cc1O`, the outcome in assay [1] and in [2] was inactive.

For `CN(CCO)S(=O)(=O)C(F)(F)C(F)(F)C(F)(F)C(F)(F)C(F)(F)C(F)(F)C(F)(F)C(F)(F)F`, the result in assay [1], in assay [2], in assay [3], in assay [4], in assay [6] and in [7] was inactive. In addition, the outcome in assay [8], in assay [9] and in assay [10] was inactive. Besides, the AC50 in assay [5] is 1.65 µM (active) and 879 nM (active); in [7], 0.0715 µM (active); in assay [9] it was 1.42 µM (active).

As for `CC(C)(C)c1ccc(O)c(O)c1`, the result in assay [1] was inactive. Further, in [2], the AC50 is 30.1 µM (active).

For the molecule `COc1cccc(O)c1`, the result in assay [1] and in assay [2] was inactive.

With `Cc1ccc(C(=O)c2ccccc2)cc1`, the result in [1] and in assay [2] was inactive.

As to `Clc1ccc(Nc2nnc(Cc3ccncc3)c3ccccc23)cc1`, the outcome in assay [1] and in [2] was inactive.
